TGFb inhibitor: qHTS for Inhibitors of TGF-b; HepG2 CAGA-GFP TGF-b/SMAD3 reporter, GFP fluorescence, 18 h; TGF-beta stimulated, 500 pg/mL final; Potency, µM (doses to about 46.1 µM), inactives show top-dose activity, negative = inhibition, usual class: inhibitors; hit rate 1.2% among 410,000; AID 588855, 2011; further: potency means the concentration at half of the fitted maximal effect; on the % scale 0 is the no-effect control and ±100 the full control effect; nearly all actives have a fitted effect of over 65% in size
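Inhibition was scored as loss of TGF-beta-induced (500 pg/mL final, 18 hours, 37 degrees C) GFP in HEPG2 cells carrying a CAGA-GFP reporter, in DMEM with 1% FBS. Well GFP was summed per cell; Activity was normalised to unstimulated and stimulated DMSO wells, then concentration-response fitting.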
TDP1 block: qHTS Assay for Inhibitors of Tyrosyl-DNA Phosphodiesterase (TDP1); Potency, µM (series often up to 130 µM), for inactives: at the highest dose activity change, negative = inhibition, actives largely listed as inhibitors; AID 485290, 2010; hit rate 0.28% among 350,000; recombinant TDP1, AlphaScreen DNA substrate cleavage; further: potency means the concentration at half of the fitted maximal effect; on the % scale 0 is the no-effect control and ±100 the full control effect; nearly all actives have a fitted effect of over 40% in size
Target sequence (Q9NUW8 whole entry, looked up): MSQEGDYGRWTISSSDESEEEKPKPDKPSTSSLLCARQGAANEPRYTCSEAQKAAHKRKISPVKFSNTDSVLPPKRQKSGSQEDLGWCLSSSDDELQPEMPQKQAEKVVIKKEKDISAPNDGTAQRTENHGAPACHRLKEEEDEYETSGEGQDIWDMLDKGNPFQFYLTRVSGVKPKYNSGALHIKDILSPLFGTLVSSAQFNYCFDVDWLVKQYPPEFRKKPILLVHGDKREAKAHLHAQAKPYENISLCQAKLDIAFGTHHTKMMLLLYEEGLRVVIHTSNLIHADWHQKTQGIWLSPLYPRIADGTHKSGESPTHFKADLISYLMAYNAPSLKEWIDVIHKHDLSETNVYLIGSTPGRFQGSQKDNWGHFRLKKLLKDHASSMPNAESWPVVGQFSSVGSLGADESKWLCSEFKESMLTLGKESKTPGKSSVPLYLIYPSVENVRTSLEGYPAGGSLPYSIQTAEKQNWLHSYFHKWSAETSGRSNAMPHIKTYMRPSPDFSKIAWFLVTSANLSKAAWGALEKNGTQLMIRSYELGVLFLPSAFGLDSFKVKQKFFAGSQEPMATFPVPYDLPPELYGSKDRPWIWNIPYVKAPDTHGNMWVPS
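Compounds were preincubated with Tdp1 (1 nM final) for 15 min at room temperature before substrate (15 nM final) started a 5 min reaction; beads (10 ug/ml final) were then added for 10 min before AlphaScreen detection.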
HepG2 tox: qHTS for Inhibitors of TGF-b: Cytotox Counterscreen; HepG2 CAGA-GFP viability, ATP luminescence, 18 h; Potency, µM (top dose mostly 46.1 µM), inactives show at the highest dose activity change, negative = cytotoxicity, usual class: cytotoxic; hit rate 0.76% among 410,000; further: potency means the concentration at half of the fitted maximal effect
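CellTiter-Glo luminescence gave cytotoxicity after 18 hours at 37 degrees C. The cells were HepG2 CAGA-GFP in 1% FBS DMEM, stimulated with 500 pg/mL TGF-beta after compound addition. %Activity was normalised to no-cell wells (complete cell-killing) and DMSO (no toxicity), and curves were fitted and classified.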
IL-1B inflam inh: qHTS for Inhibitors of Inflammasome Signaling: IL-1-beta AlphaLISA Primary Screen; activity change, % at 57.5 µM; THP-1 LPS/ATP IL-1B secretion, AlphaLISA, 16 h; stronger effect = lower value; AID 743279, 2014; hit rate 4.7% among 360,000; in the data active means activity change below about -50%; inconclusive means mostly about -30% to -49%; further: on the % scale 0 is the no-effect control and ±100 the full control effect
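Secreted IL-1B measured by AlphaLISA bead assay after 16 h compound exposure of THP-1 cells; compounds (final up to 57.5 uM) added 1 h before LPS (250 ng/mL) and ATP (1.25 mM) stimulation; lower signal means less secretion.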
DT40 TDP1 CPT: qHTS for Inhibitors of human tyrosyl-DNA phosphodiesterase 1 (TDP1): qHTS in cells in presence of CPT. AID 686979, 2013. hit rate 12% among 420,000. Potency, µM (titrated, usually from 46.2 µM), inactives show at the top dose activity change, negative = growth inhibition, usual class: inhibitors. chicken DT40 Tdp1-/-;hTDP1 cells + 20 nM CPT, ATP luminescence, 48 h; further: potency means the concentration at half of the fitted maximal effect; on the % scale 0 is the no-effect control and ±100 the full control effect; nearly all actives have a fitted effect of over 55% in size
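Cell growth measured by CellTiter-Glo luminescence after a minimum 48 h, 37 C compound exposure with 20 nM CPT in Tdp1-knockout DT40 cells stably expressing hTDP1, seeded 400/well; qHTS titration format.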
DT40 TDP1 no CPT: qHTS for Inhibitors of human tyrosyl-DNA phosphodiesterase 1 (TDP1): qHTS in cells in absence of CPT; AID 686978, 2013; hit rate 15% among 420,000; Potency, µM (top dose mostly 46.2 µM), without a hit: top-dose activity change, negative = growth inhibition, usual class: inhibitors; DT40 Tdp1-/- hTDP1 cells, no CPT, ATP luminescence, 48 h; further: potency means the concentration at half of the fitted maximal effect; on the % scale 0 is the no-effect control and ±100 the full control effect; nearly all actives have a fitted effect of over 55% in size
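Cells were dispensed at 400 per well, compounds added by pin tool, plates incubated ≥48 hr at 37 °C, then CellTiter-Glo added for 30 min at room temperature before luminescence reading. Line: DT40 Tdp1-/- complemented with hTDP1; camptothecin omitted.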
* = called active by the depositor; u = inconclusive; x = no result shown; [ ] = remark or other dose. A selection: hits, their analogues and other compounds. The true share with any hit is near 19%. Unless noted, the call rests on the fitted dose curve; in most records, active means well fitted curve in the direction sought with a large enough effect; inconclusive means small, poorly fitted or top-dose-only effect, or another doubt; inactive means no such curve, though single readings can be large; an effect the other way counts as inactive or inconclusive.

SMILES	TGFb inhibitor	TDP1 block	HepG2 tox	IL-1B inflam inh	DT40 TDP1 CPT	DT40 TDP1 no CPT
Cc1cc(C)c(NC(=O)CCN2C(=O)c3ccccc3Sc3ncccc32)c(C)c1	u	-5.1%	-25.7%	x	u	20.6µM*
COc1cccc(CNC(=O)c2ccc(Cl)c(S(=O)(=O)N3CCOCC3)c2)c1	-12.2%	-7.2%[56.1 µM]	-60.3%	-7.8	-12.3%	4.11µM*
Cc1cccc(N(CC(=O)NCCSCc2ccccc2)S(C)(=O)=O)c1C	-0.9%	-2.7%	2.2%	25.3	8.7%	-26.0%
Cc1noc(C)c1CCC(=O)NC1CCCN(Cc2ccc(CC(C)C)cc2)C1 (centres undefined)	u	3.6%	-44.4%	-20.9	18.4µM*	14.6µM*
COc1ccc(C(=O)Nc2ccc(N3CCOCC3)cc2)cc1S(=O)(=O)N1CCOCC1	-23.8%	4.6%	10.6%	8.8	-16.8%	-9.3%
Cc1ccc(C2CC(C(F)(F)F)n3nc(C(=O)NCc4c(C)nn(C)c4C)c(Cl)c3N2)cc1 (centres undefined)	12.6µM*	4.0%	-59.2%	-13.4	4.61µM*	5.17µM*
O=C(NCCCN=C1NS(=O)(=O)c2ccccc21)c1ccc(F)cc1	-1.0%	2.1%[56.1 µM]	38.4%	19.2	-6.3%	-3.0%
COc1cc(OC)c(OC)cc1CN1CCCC(C(=O)c2ccccc2SC)C1 (centres undefined)	-7.3%	3.6%	-15.5%	18.2	u	20.6µM*
CCN(CC)C(=O)Cn1cc(S(=O)(=O)CC(=O)Nc2ccccc2F)c2ccccc21	0.8%	x	4.9%	-3.3	-3.6%	-8.0%
CCCCCCSc1ccc(-c2nc3ccc(Cl)cn3c2NC2CCCCC2)cc1	u	-5.4%	-15.1%	-1.8	25.9µM*	u
Cc1cc(C)c(-c2csc(Cc3nc(-c4cc5ccccc5oc4=O)cs3)n2)cc1C	-12.8%	-5.5%	-15.1%	-19.7	18.4µM*	14.6µM*
COc1ccc(Cn2c(SCc3ccc(C(=O)NC4CCCCC4)cc3)nc3cccnc32)cc1	4.9%	7.5%	-14.0%	x	u	14.6µM*
CC1CN(CC(=O)NCCC2COc3ccccc3O2)Cc2cc(Cl)ccc2O1 (centres undefined)	x	x	x	x	5.5%[9.04 µM]	-22.7%
CCOc1ccc2c(c1)-c1c(ssc1=S)C(C)(C)N2	-20.4%	14.6%	-34.7%	-17.1	u	18.4µM*
Cc1cccc(C(=O)NNc2ncnc3c2cnn3-c2ccc(C)cc2C)c1	-1.7%	7.8%	-12.1%	x	23.1µM*	u
O=C(O)c1ccc(CN2C(=O)CSC2=S)cc1	-2.5%	u	-16.4%	-20.2	18.4µM*	18.4µM*
COC(=O)c1cn(C(=O)/C=C/c2ccc(OC)c(OC)c2)c2ccccc12	8.0%	-1.2%	-3.1%	-68.8*	u	16.4µM*
CCOC(=O)c1ncc2[nH]c3cccc(OC(C)C)c3c2c1C	x	17.4%	x	x	x	x
Cc1ccccc1OCCSc1nnc(-c2ccc([N+](=O)[O-])cc2)o1	-18.7%	-0.5%	-16.4%	x	-25.5%	-16.6%
COc1ccccc1NC(=O)C(=O)N/N=C(\C)CC(=O)Nc1ccc(OCc2ccccc2)cc1	18.2%	9.8%	-0.3%	3.9	-26.4%	u
CCOC(=O)N1CCN(c2cc3[nH]c(=S)[nH]c3cc2F)CC1	-1.5%	3.1%	-2.6%	12.5	u	2.2%
C/C(=N\Nc1nc2ccccc2nc1C)c1ccccc1O	-24.4%	4.7%	-16.9%	32.2	0.13µM*	0.092µM*
Cc1c(O)ccc2c(CN3CCN(C/C=C/c4ccccc4)CC3)cc(=O)oc12	-19.3%	x	-6.3%	-76.7*	u	u
C#CCOc1ccc(C2C3=C(COC3=O)Nc3cc4c(cc32)OCO4)cc1OC (centres undefined)	u	0.0%	1.8%	45.4	0.82µM*	1.03µM*
COc1ccc(-n2nnc(-c3nc(-c4cccs4)no3)c2N)cc1OC	10.1%	2.6%	1.1%	x	12.0%	-6.9%
SMILES	TGFb inhibitor	TDP1 block	HepG2 tox	IL-1B inflam inh	DT40 TDP1 CPT	DT40 TDP1 no CPT
Cc1cc(C)nc(N/N=C/c2ccccc2)n1	5.2%	7.1%	-14.3%	10.0	-18.7%	-11.1%
CCN(c1ccccc1)c1ncnc2c1cnn2-c1ccc(OC)cc1	39.8%	5.4%	-7.6%	x	8.2µM*	5.17µM*
Cc1cccc(NC(=O)c2nc[nH]c2C(=O)Nc2cccc(C)c2)c1	16.2%	1.2%	-2.8%	3.1	u	10.3µM*
O=C(C[n+]1c2ccccc2cc2ccccc21)c1ccc(F)cc1	-2.2%	x	-28.3%	x	u	10µM*
Cc1ccccc1CC1(CO)CCCN(C(=O)Cc2c(F)ccc(F)c2F)C1 (centres undefined)	-29.0%	2.3%	-4.8%	-8.3	16.4µM*	u
C/C(=N\NC(=O)c1ccc(Cl)cc1)c1cccc(NC(=O)c2cccnc2)c1	-8.3%	7.6%	-23.0%	-66.4*	u	u
O=C(O)CN1CCN(Cc2ccccc2)C1=O	0.1%	8.7%	5.5%	11.2	-10.4%	-6.5%
CCCCOc1cccc(C(=O)N(Cc2cccs2)c2ccc(OC)cc2)c1	x	-9.9%	-19.1%	x	u	6.51µM*
C=CCNC(=O)c1n[nH]c2c1CC(C(C)(C)CC)CC2 (centres undefined)	u	-2.7%	-6.2%	-1.6	u	u
S=c1[nH]nc(-c2cc(-c3ccccc3)n[nH]2)n1/N=C/c1ccc(Cl)c(Cl)c1	u	79.4µM*	-15.7%	63.1	u	u
Cc1oc(-c2ccccc2F)nc1CS(=O)(=O)CC(=O)NCCCc1ccccc1	2.8%	1.1%	4.3%	-7.3	5.5%	-4.2%
CCOC(=O)c1cccc(NC(=O)CSc2ncc3c(n2)-c2ccc(Cl)cc2N(Cc2ccccc2)S3(=O)=O)c1	-21.1%	0.0%	-8.1%	x	u	1.46µM*
